Measurements from PubChem BioAssay (NCATS).
Results filed as inconclusive are left out. A number with no mark means an inactive call. Calls follow the shape of the dose curve; as a rule, active = well fitted activation curve with a large enough effect; inconclusive = small, poorly fitted or top-dose-only effect; inactive = flat fitted curve, though single readings scatter.

Assay: Validation screen for small molecules that induce DNA re-replication in SW480 colon adenocarcinoma cells (AID 504364); also: 0% is about no effect
Conditions: DNA re-replication phenotype (high-content imaging); series mostly up to 46.1 µM; activity (re-replication induction): at the top concentration
From the text: H Molecular Libraries Probe Production Network [MLPCN]
NIH Chemical Genomics Center [NCGC]
Assay Provider: Melvin DePamphilis, NICHD, NIH
Eukaryotic cells normally restrict genome duplication to once per cell division. When this process is aberrant, DNA re-replication occurs when cells reinitiate DNA replication before the first round of replication is complete. DNA re-replication induces the DNA damage response, arrests cell proliferation, and triggers apoptosis. The cell cycle components cyclin A, Cdt-1, Cdc6 and geminin are critical regulators of this process and their misregulation results in DNA re-replication in normal and cancer cells. To identify compounds that induce re-replication in normal cells, an image-based assay was used to measure DNA content of nuclei, as detected by the fluorescent DNA binding dye, Hoechst. Cell nuclei were imaged by a fluorescence scanning plate imager and compounds that induce DNA re-replication were identified by the increase of nuclei with elevated fluorescence intensity.#
For screening, 250 cells in 5 uL/well were dispensed into black clear 1536-well plates (Aurora) using a solenoid-based dispenser. Following transfer of 23 nL compound or DMSO vehicle by a pin tool, the plates were incubated 48 hr at 37 C and 5% CO2. After addition of 1 uL/well Hoescht stain, the plates were incubated 40 min at 37 C, 5% CO2 and total intensity of fluorescent objects (nuclei) were enumerated by an Acumen Explorer Ex3 (TTP LabTech) fluorescence scanning plate imager (405 nm excitation, 500-530 nm emission).
Keywords: NIH Roadmap, MLPCN, MLI, MLSMR, qHTS, NCGC, DNA replication, cancer

Compound	activity (re-replication induction) [%]
O=C(O)C1CN(CCCP(=O)(O)O)CCN1 (stereo not given)	6.15
O=C1NC(=O)c2cc(Nc3ccccc3)c(Nc3ccccc3)cc21	-0.269
COc1cc(C(O)C(=O)O)ccc1O (stereo not given)	-0.181
O=C(O)c1ccccc1Nc1ccccc1	-9.71
CCCCC[C@H](CC(=O)NO)C(=O)N[C@H](C(=O)N1CCC[C@H]1CO)C(C)C	26.6
Cn1c(=O)c2[nH]c(-c3ccc(S(=O)(=O)O)cc3)nc2n(C)c1=O	-17
CCCn1c(=O)c2c(ncn2C)n(CCC)c1=O	-8.42
C=C(C)C1CC=C(C(=O)O)CC1 (stereo not given)	-1.83
Cc1nc(N=Nc2ccc(S(=O)(=O)O)cc2S(=O)(=O)O)c(COP(=O)(O)O)c(C=O)c1O	-0.485
Nc1ccc(CCNc2ncnc3c2ncn3C2OC(CO)C(O)C2O)cc1 (stereo not given)	-10.1
CC(=O)O[C@H]1CC2(C)[C@@H](C[C@@H](O)[C@H]3[C@@]4(C)CC[C@@H](O)[C@@H](C)[C@@H]4CC[C@@]32C)C1=C(CCC=C(C)C)C(=O)O (stereo not given in full)	-1.15
Nc1nc2[nH]c(=O)cnc2c(=O)[nH]1	-1.73
COC(=O)[C@H](NC(=O)c1cc(-c2ccccc2)nc2ccccc12)c1ccccc1	-0.92
Fc1ccc(CN(C2=NCCN2)c2c(Cl)cccc2Cl)cc1	14.8
CN1CCC2(CCN3CCc4c(oc5ccccc45)C3C2)N(C)C1=O (stereo not given)	-13.7
CC(=O)N[C@@H](Cc1c[nH]c2ccccc12)C(=O)OCc1cc(C(F)(F)F)cc(C(F)(F)F)c1	-0.426
CC(=O)NNC(=O)N1Cc2ccccc2Oc2ccc(Cl)cc21	-9.68
CCSC(=N)N	-11.5
CC1CCN(CC[C@H]2CCCN2S(=O)(=O)c2cccc(O)c2)CC1	-1.52
CC(N)(Cc1ccc(O)c(O)c1)C(=O)O (stereo not given)	0.818

Compound	activity (re-replication induction) [%]
[Li+]	0.602
CCCCCCCCCCC/C=C\C(C)(C)/C=C\CCCC(=O)O	-1.77
O=C(O)C1=CCCNC1	-7.54
O=C(O)c1cc2cc(F)ccc2[nH]1	-16.3
C#CC(N)CCC(=O)O (stereo not given)	1.33
O=C(O)C1=CCCN(CCON=C(c2ccccc2)c2ccccc2)C1	-3.77
COC(=O)C1=C(C)NC(C)=C([N+](=O)[O-])C1c1ccccc1C(F)(F)F (stereo not given)	-11.5
NC1(C(=O)O)CC1	-0.533
CN(C)C(=O)/N=N/C(=O)N(C)C	22.5
C=CC[C@H](N)C(=O)O	-3.88
O=C(O)C1=CC(=C(c2ccc(O)c(C(=O)O)c2)c2ccc(O)c(C(=O)O)c2)C=CC1=O	-5.19
CN1CCN(c2nc3cc(C(F)(F)F)ccc3n3cccc23)CC1	17
O=C(O)/C(=C/c1c(C(=O)O)[nH]c2cc(Cl)cc(Cl)c12)c1ccccc1	0.778
S=C(S)N1CCCC1	23
CC(C)(C)NCC(O)COc1cccc2[nH]c(=O)[nH]c12 (stereo not given)	-0.859
Nc1ncnc2c1ncn2C1CCCO1 (stereo not given)	-6.25
CCCCCC[C@@H]([C@@H](C)O)n1cnc2c(N)ncnc21	-1.78
CC(N)(Cc1ccc(O)cc1)C(=O)O (stereo not given)	6.31
O=C(O)Cc1ccc(O)c(O)c1	-7.21
NC(=O)c1ccccc1	-9.3
